Measurements from ChEMBL document CHEMBL3988442, “University of Dundee, Small-Polar-MMV Screening Library” (2021).
Hit rate of the full screen: of about 48,000 compounds, about 13,000 (27%) showed an effect of 50% or more. This is one part of the list.

These compounds were tested on Wolbachia pipientis (assay: Anti-Wolbachia Cell-Based Screen). Conditions: 5 µM.
Assay type: functional
Parameters: scale not given: in the data most compounds retested in dose-response had high values

**Q.** Which “Percent Effect” value does the source give for `COc1ncccc1CNCc1c(C(C)C)nn(C)c1OC` here?
**A.** The value was 1.463%.

**Q.** With `CCN1CCCC(NC(=O)c2ccc(C)[nH]c2=O)C1` (stereo not given) as the compound, how does the “Percent Effect” value read?
**A.** The value was 104.5%.

**Q.** For `CSCC(C)(O)CNC(=O)c1ccc(Br)cc1C` (stereo not given), which “Percent Effect” value is on record?
**A.** Its value is 6.824%.

**Q.** How did the “Percent Effect” value turn out when `CCc1cnc(N)nc1N1CCCC2(CCOCC2)C1` was run?
**A.** The value was 7.215%.

**Q.** Which “Percent Effect” value does the source give for `Cc1cc(-c2cnc(NC3CCCC3)nc2-c2ccoc2C)on1` here?
**A.** Its value is -4.074%.

**Q.** For `CCC(=O)Nc1cccc(OCC(=O)N(C)Cc2nc(C)c[nH]2)c1`, which “Percent Effect” value is on record?
**A.** The value was -12.77%.

**Q.** For `CN1CCN(Cc2cn3c(n2)CN(Cc2ccncc2)CC3)CC1`, which “Percent Effect” value is on record?
**A.** Its value is 100.2%.

**Q.** `FC(F)(F)c1nnc2n1CCN(c1nc(C3CC3)ns1)C2` was tested. Which “Percent Effect” value did it give?
**A.** Its value is 7.167%.

**Q.** How did the “Percent Effect” value turn out when `CN1CCC2(CC1)CC(NC(=O)c1csnn1)c1ccccc1O2.O=C(O)C(F)(F)F` (stereo not given) was run?
**A.** Its value is -8.669%.

**Q.** `CC(C)c1nccn1CCn1cnc2ccsc2c1=O` was tested. Which “Percent Effect” value did it give?
**A.** Its value is 2.985%.

**Q.** How did the “Percent Effect” value turn out when `CCS(=O)(=O)c1ccc2c(c1)OCCO2` was run?
**A.** The value was -1.362%.

**Q.** For `Cn1cnc(S(=O)(=O)NCC2CCN(C(=O)Oc3ccccc3)CC2)c1`, which “Percent Effect” value is on record?
**A.** Its value is -16.29%.

**Q.** How did the “Percent Effect” value turn out when `O=C(NCCc1cccs1)[C@H]1CO[C@H]2CCN(CC3CC3)C[C@H]2C1.O=C(O)C(F)(F)F` was run?
**A.** Its value is 100.3%.

**Q.** For `CCn1cc(CN2CCC(CCC(=O)Nc3ccccc3Cl)CC2)cn1`, which “Percent Effect” value is on record?
**A.** Its value is 5.103%.

**Q.** With `CC(NC(=O)NCc1ccccn1)c1ccc2c(c1)CCC(=O)N2` (stereo not given) as the compound, how does the “Percent Effect” value read?
**A.** Its value is 101%.

**Q.** For `COc1cc2c(cc1C(=O)N1CC(c3ccncc3)C1)CCC2`, which “Percent Effect” value is on record?
**A.** Its value is -5.879%.

**Q.** With `O=S(=O)(Cc1cc(-c2ccccc2)no1)CC1CCCO1` (stereo not given) as the compound, how does the “Percent Effect” value read?
**A.** The value was 117.5%.

**Q.** `CCNc1ncc(C(=O)NCCCc2ccncc2)cn1` was tested. Which “Percent Effect” value did it give?
**A.** The value was -5.909%.

**Q.** How did the “Percent Effect” value turn out when `Cc1oc(CN(C)C(=O)c2ccc(Br)cc2)cc1C(=O)O` was run?
**A.** The value was 5.692%.

**Q.** For `CCOCc1ccccc1NC(=O)NC1CCN(CC(F)(F)F)C1` (stereo not given), which “Percent Effect” value is on record?
**A.** Its value is 4.433%.

**Q.** How did the “Percent Effect” value turn out when `COc1ccc(CNCCC(=O)N2CCc3sccc3C2)cc1O` was run?
**A.** Its value is -10.83%.

**Q.** With `CN(Cc1ccco1)C(=O)NC(Cn1ccnc1)C(C)(C)C` (stereo not given) as the compound, how does the “Percent Effect” value read?
**A.** Its value is -3.966%.

**Q.** Which “Percent Effect” value does the source give for `O=C(O)C(F)(F)F.O=C(c1ccsc1)N1CCO[C@@H]2CN(Cc3nccs3)C[C@@H]2C1` here?
**A.** Its value is 102%.

**Q.** For `CO[C@@H]1CCN(S(=O)(=O)c2cn(C)cn2)[C@H]1Cc1ccccc1`, which “Percent Effect” value is on record?
**A.** Its value is -1.543%.

**Q.** For `Cn1cccc1C(=O)N[C@@H]1CN(Cc2cccs2)[C@@H]2COC[C@@H]21.O=C(O)C(F)(F)F`, which “Percent Effect” value is on record?
**A.** Its value is -0.8834%.

**Q.** For `O=C(NC1CCN(c2snc3ccccc23)CC1)C1CCC1`, which “Percent Effect” value is on record?
**A.** Its value is 9.197%.

**Q.** For `O=C1NCC2(CCCN(Cc3ccc(Cl)s3)C2)Oc2ccccc21` (stereo not given), which “Percent Effect” value is on record?
**A.** The value was 7.994%.

**Q.** `CN(C)CCN1CC[C@H]2[C@@H]1CCN2Cc1ccc2c(c1)OCO2` was tested. Which “Percent Effect” value did it give?
**A.** The value was -11.21%.

**Q.** How did the “Percent Effect” value turn out when `Cc1nc2ccccc2nc1CN(C)C1CCCN(c2cccnn2)C1` (stereo not given) was run?
**A.** The value was 3.642%.

**Q.** How did the “Percent Effect” value turn out when `COc1ccc(NC(=O)c2ccco2)c(N2CCN(C(C)=O)CC2)n1` was run?
**A.** The value was -1.999%.

**Q.** `Cc1ccc2c(ccn2CCC(=O)N2CCC(C(N)=O)CC2)c1` was tested. Which “Percent Effect” value did it give?
**A.** The value was 23.62%.

**Q.** Which “Percent Effect” value does the source give for `COc1ccc(C)c(NC(=O)NCc2cccc(N(C)C)n2)c1` here?
**A.** The value was -15.2%.

**Q.** Which “Percent Effect” value does the source give for `Cc1nc(Nc2ccc(Cl)cn2)sc1C(=O)NC(C)C` here?
**A.** Its value is 4.933%.

**Q.** With `Cc1ccc(C(=O)Nc2cc(C(N)=O)ccc2N2CCCCC2)cc1F` as the compound, how does the “Percent Effect” value read?
**A.** Its value is -3.619%.

**Q.** How did the “Percent Effect” value turn out when `CC1=C(c2ccc(F)cc2)S(=O)(=O)N=C1N1CCc2ccccc21` was run?
**A.** The value was 117.2%.

**Q.** `CN(C)C(CNS(=O)(=O)c1cc(F)ccc1F)c1cccn1C` (stereo not given) was tested. Which “Percent Effect” value did it give?
**A.** The value was 10.84%.

**Q.** `Cc1ccccc1N1CCCN(C(=O)c2nn(C)cc2Cl)CC1` was tested. Which “Percent Effect” value did it give?
**A.** Its value is 7.51%.

**Q.** Which “Percent Effect” value does the source give for `COCc1cn(C2CCN(CCC(C)c3ccccc3)CC2)nn1` (stereo not given) here?
**A.** Its value is 99.11%.

**Q.** For `Fc1ccccc1CC1CCN(Cc2nccs2)CC1`, which “Percent Effect” value is on record?
**A.** Its value is 9.425%.

**Q.** For `CCc1ccc(C(=O)O)cc1S(=O)(=O)Nc1c(C)ccn(C)c1=O`, which “Percent Effect” value is on record?
**A.** The value was 6.747%.

**Q.** For `CC(C)(C(=O)NCc1n[nH]c(=O)[nH]1)c1ccc(F)cc1`, which “Percent Effect” value is on record?
**A.** The value was 1.866%.

**Q.** With `CNC(=O)c1nc(CN2CCOC(CCCC(C)C)C2)no1` (stereo not given) as the compound, how does the “Percent Effect” value read?
**A.** Its value is 2.803%.

**Q.** How did the “Percent Effect” value turn out when `CC(c1ncc(-c2ccccc2)o1)N1CCN(C(=O)N(C)C)CC1` (stereo not given) was run?
**A.** Its value is 106.8%.

**Q.** With `COCCO[C@H]1CCN(C(=O)c2ccsc2)[C@H]1Cc1ccncc1` as the compound, how does the “Percent Effect” value read?
**A.** Its value is -3.115%.

**Q.** `Cn1ccc(CN2CCCC(CNS(C)(=O)=O)C2)cc1=O` (stereo not given) was tested. Which “Percent Effect” value did it give?
**A.** Its value is 2.475%.

**Q.** `Cc1ccc(-c2noc(C(C)NS(C)(=O)=O)n2)cc1` (stereo not given) was tested. Which “Percent Effect” value did it give?
**A.** The value was 98.3%.

**Q.** With `CCN1CCCCC1C(=O)N1CCC(OCCOC)CC1` (stereo not given) as the compound, how does the “Percent Effect” value read?
**A.** The value was 73.16%.

**Q.** With `COCCN1CCC(c2nc3ccc(N4CCCC4)cn3n2)CC1.O=C(O)C(F)(F)F` as the compound, how does the “Percent Effect” value read?
**A.** Its value is -8.298%.

**Q.** For `O=c1ccc2c(n1CCN1CCCC1)CCN(c1ncccn1)CC2`, which “Percent Effect” value is on record?
**A.** Its value is 103.5%.

**Q.** Which “Percent Effect” value does the source give for `CCC(CC)C(=O)NC1CCCc2nc(N3CCOCC3)ncc21` (stereo not given) here?
**A.** Its value is 97.19%.

**Q.** How did the “Percent Effect” value turn out when `O=c1ccc(-c2cccs2)nn1CN1CCN(Cc2ccccc2)CC1` was run?
**A.** The value was 10.59%.

**Q.** Which “Percent Effect” value does the source give for `COCCCNC(=O)COc1ccccc1C(F)(F)F` here?
**A.** The value was 10.69%.

**Q.** For `COCCN1CCC(CNC(=O)C2(c3cccc(C)c3)CC2)CC1`, which “Percent Effect” value is on record?
**A.** The value was 2.355%.

**Q.** How did the “Percent Effect” value turn out when `O=C(N[C@H]1CCCC[C@@H]1O)c1ccc(-c2nc3ccccc3[nH]2)cc1` was run?
**A.** The value was 104%.

**Q.** Which “Percent Effect” value does the source give for `Cc1cnc(C(=O)N2C[C@H]3CN(Cc4cccs4)C[C@H]3C2)cn1` here?
**A.** The value was 71.69%.

**Q.** How did the “Percent Effect” value turn out when `COc1ccccc1OC1CCN(C(=O)C2CCCN(C)C2)CC1` (stereo not given) was run?
**A.** Its value is -2.238%.

**Q.** `CN(CC(=O)NS(=O)(=O)c1ccsc1)Cc1ccccc1` was tested. Which “Percent Effect” value did it give?
**A.** The value was -14.35%.

**Q.** For `CNC(=O)c1ccc(OC2CCN(S(C)(=O)=O)CC2)c(Cl)c1`, which “Percent Effect” value is on record?
**A.** The value was -16.21%.

**Q.** How did the “Percent Effect” value turn out when `O=C(NCC1CC1)C1CCC2(CCN(C(=O)c3cccs3)CC2)O1` (stereo not given) was run?
**A.** Its value is 94.19%.

**Q.** How did the “Percent Effect” value turn out when `COc1ccc(-c2cc(CN)ccc2F)c(OC)c1OC` was run?
**A.** The value was 2.502%.

**Q.** With `Cc1nc(-c2cccs2)ccc1C(=O)N1CCN(CC(C)O)CC1` (stereo not given) as the compound, how does the “Percent Effect” value read?
**A.** Its value is 6.494%.

**Q.** How did the “Percent Effect” value turn out when `Cc1nc(C)n(CC2CCCCN2CCCS(C)(=O)=O)n1` (stereo not given) was run?
**A.** The value was 12.99%.

**Q.** How did the “Percent Effect” value turn out when `COc1ncccc1NC(=O)N1CCCC(CNC(=O)OC(C)(C)C)C1` (stereo not given) was run?
**A.** The value was 1.374%.

**Q.** With `CC(C)CC(NC(=O)c1cnn(C)c1)C(=O)Nc1cc[nH]n1` (stereo not given) as the compound, how does the “Percent Effect” value read?
**A.** The value was -3.159%.

**Q.** Which “Percent Effect” value does the source give for `CNC(=O)c1ccnc(N2CCCC(COc3cccc(C)c3)C2)c1` (stereo not given) here?
**A.** Its value is -58.5%.

**Q.** For `CS(=O)(=O)N1C[C@@H]2CCN(C(=O)c3cscn3)[C@@H]2C1`, which “Percent Effect” value is on record?
**A.** The value was 118.3%.

**Q.** `CN(Cc1cc(C2CC2)[nH]n1)C(=O)c1cnn2ccn(C)c12` was tested. Which “Percent Effect” value did it give?
**A.** Its value is 92.15%.

**Q.** With `CN(CCN1CCOCC1)C(=O)CCc1ccc(C(F)(F)F)cc1` as the compound, how does the “Percent Effect” value read?
**A.** Its value is -5.006%.

**Q.** How did the “Percent Effect” value turn out when `Fc1ccc(NC2CCCN(Cc3ccncc3)C2)cc1` (stereo not given) was run?
**A.** Its value is 7.502%.

**Q.** `CCc1cc(NCCC(F)(F)F)nc(N2CCOCC2)n1` was tested. Which “Percent Effect” value did it give?
**A.** Its value is -15.1%.
